Assay outcomes (PubChem)
HepG2 tox = HepG2 cytotoxicity, counter-screen for TGF-b inhibitors. 410,000 compounds, 0.76% hits. AID 588856. HepG2 CAGA-GFP viability, ATP luminescence, 18 h. Potency, µM (top dose mostly 46.1 µM), inactives show top-dose activity change, negative = cytotoxicity, most hits filed as cytotoxic; also: potency is read from the fitted curve at half-maximal effect
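HepG2 CAGA-GFP cells (1000/well, DMEM with 1% FBS) received compound, then TGF-beta at 500 pg/mL final, and were incubated 18 hours at 37 degrees C. Viability was read by CellTiter-Glo luminescence. Media-only wells were set as complete cell-killing and DMSO as no toxicity.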
IL-1B inflam inh = blocks inflammasome-driven IL-1 beta release | THP-1 LPS/ATP IL-1B secretion, AlphaLISA, 16 h; stronger effect = lower value | activity change, % at 57.5 µM | 360,000 compounds, 4.7% hits; in the data active = activity change below about -50%; inconclusive = mostly about -30% to -49%; also: % is scaled to controls: 0 for no effect and ±100 for the full control effect
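Secreted IL-1B measured by AlphaLISA bead assay after 16 h compound exposure of THP-1 cells; compounds (final up to 57.5 uM) added 1 h before LPS (250 ng/mL) and ATP (1.25 mM) stimulation; lower signal means less secretion.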
ATXN2 expr inh = reduces ATXN2 reporter expression in HEK-293 cells; HEK-293 ATXN2-luciferase reporter, luminescence, 24 h; 360,000 compounds, 0.72% hits; AID 1745845; Potency, µM (doses to about 57 µM), for inactives: at the highest dose activity change, negative = inhibition, actives largely listed as inhibitors; also: potency is read from the fitted curve at half-maximal effect; % is scaled to controls: 0 for no effect and ±100 for the full control effect; nearly all actives have a fitted effect of over 55% in size
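qHTS (up to 57 uM final) was run with 24 h compound exposure of reporter cells at 37 °C. Each well was multiplexed: SteadyGlo luminescence measured ATXN2-luciferase expression after a fluorogenic Gly-Phe-AFC viability readout (25 uM final).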
TGFb SMAD3 inh = TGF-b pathway inhibition. HepG2 CAGA-GFP TGF-b/SMAD3 reporter, GFP fluorescence, 18 h; TGF-beta stimulated, 500 pg/mL final. Potency, µM (highest dose often 46.1 µM), for the others: at the top dose activity, negative = inhibition, actives largely listed as inhibitors. 410,000 compounds, 1.2% hits; also: potency is read from the fitted curve at half-maximal effect; % is scaled to controls: 0 for no effect and ±100 for the full control effect; nearly all actives have a fitted effect of over 65% in size
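Using HEPG2 CAGA-GFP reporter cells at 1000 cells/well, we pinned test compounds, stimulated with recombinant TGF-beta (500 pg/mL final) and measured total well GFP after 18 h.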
S2 tox = viability counter-screen for ATXN expression inhibitors; S2 cells (HEK-293 line with an ATXN2-luciferase reporter) viability, CellTiter-Fluor protease fluorescence, 24 h; Potency, µM (top dose mostly 56.7 µM), usual class: cytotoxic; 400,000 compounds, 0.49% hits; AID 651635; also: potency is read from the fitted curve at half-maximal effect; nearly all actives have a fitted effect of over 40% in size
* marks the source's active call; other numbers are inactive results; i = inactive; ? = inconclusive; . = no result shown. In the library only some 5.7% were active in any assay of this set; here they are far more common. Unless noted, calls follow the shape of the dose curve; as a rule, active = well fitted curve in the direction sought with a large enough effect; inconclusive = small, poorly fitted or top-dose-only effect, or another doubt; inactive = no such curve, though single readings can be large; an effect the other way counts as inactive or inconclusive.

SMILES	HepG2 tox	IL-1B inflam inh	ATXN2 expr inh	TGFb SMAD3 inh	S2 tox
Cc1ccc2c(c1)=N/C(=N\c1[nH]c(O)c3ccccc13)N=2	-93%	-102*	.	?	.
CNC(=O)/C=C1\NC(C)(C)Cc2c1ccc1ccccc21	-1%	-67*	-12%	4%	i
O=C(c1ccco1)N1CCN(C(=O)c2cc(-c3ccccc3)nc3ccccc23)CC1	-26%	0	11%	-15%	i
O=C(CSc1nnc(-c2cc3ccccc3cc2O)n1Cc1ccco1)N1CCc2ccccc2C1	-35%	-71*	0%	?	?
Cc1sc(NC(=O)/C=C/C(=O)O)c(C(N)=O)c1-c1ccc(C(C)(C)C)cc1	-69%	-91*	-16%	?	i
CC(C)Oc1ccc(CN2CCCC(CO)(Cc3ccc(F)cc3)C2)cc1 (stereo not drawn)	-37%	-72*	-17%	-26%	i
CCOc1ccc(N=Cc2ccc(N(C)C)cc2)c(O)c1	-77%	18	.	?	?
COc1cccc(NCc2nnc(SC(C(=O)N(C)C)c3ccccc3)n2C2CCCCC2)c1 (stereo not drawn)	2%	.	.	0%	.
CCCCCc1cc(=O)oc2c(C(CCN3CCCC3)c3ccc(N(C)C)cc3)c(OC)cc(OC)c12 (stereo not drawn)	13µM*	-76*	?	?	32µM*
COc1nc(N)nc(NC(=O)c2cccs2)c1N=O	13µM*	-87*	2%	?	?
COc1cccc2c1C1COC3C4CC(C(=O)O)C(C(C2)N13)N4C (stereo not drawn)	-45%	-22	11µM*	?	?
O=C1CC(c2ccc(F)cc2)CC2=C1C=Nc1ccccc1N2 (stereo not drawn)	-4%	-93*	-18%	10%	i
CCc1ccc(OCCCSc2nc(-c3ccc(C(C)(C)C)cc3)nc3cc(=O)[nH]n23)cc1	-73%	.	.	.	.
COC(=O)c1ccc(COC(=O)CNC(=O)CNC(=O)c2ccc(C)cc2)cc1	-23%	-13	1%	-13%	i
CCC(C)C1C(C#N)=C(N)Oc2n[nH]c(C)c21 (stereo not drawn)	-24%	-72*	-33%	-20%	?
O=C(Nc1c(Cl)ccc2nsnc12)c1ccc(Br)o1	-19%	-12	.	-2%	i
O=C(Nc1cccc2c(=O)cc(-c3nn[nH]n3)oc12)c1ccc(OCCCCc2ccccc2)cc1	.	.	31%	.	i
CCOc1ccc(N2C(=O)CC(Sc3nnnn3-c3ccccc3)C2=O)cc1 (stereo not drawn)	i	-57*	-7%	?	?
CC#CC[N+](C)(C)CCCCCCCCCC	-2%	-59*	?	-16%	i
CSc1ccc(/C=C(\C#N)C(=O)NC2CCCCC2)cc1	-21%	-5	3%	-14%	i
C#CCOCCOCCOCCNc1nc(N2CCN(C(=O)CCCCCCCCCCNC(=O)Cn3cc(CCCCCN)nn3)CC2)nc(N2CCN(C(=O)CCCCCCCCCCNC(=O)[C@@H]([C@H](C)O)n3cc(C)nn3)CC2)n1	-18%	-20	?	?	.
O=C(N/N=C/c1cc2c(cc1Cl)OCO2)c1ccc2c(c1)OCCO2	-2%	-58*	0%	-2%	?
Cn1nnnc1SCC1=C(C(=O)O)N2C(=O)[C@@H](NC(=O)[C@H](OC=O)c3ccccc3)[C@H]2SC1	.	.	.	.	i
c1ccc(-c2oc3ncnc(NCCCn4ccnc4)c3c2-c2ccccc2)cc1	-38%	-79*	-35%	?	i
COc1ccc(/C=C/c2c(-c3ccc(OC)cc3)oc3ccc(-c4ccc(OC)cc4)cc23)cc1	15%	-1	-1%	16%	i
SMILES	HepG2 tox	IL-1B inflam inh	ATXN2 expr inh	TGFb SMAD3 inh	S2 tox
CCOC(=O)c1ccc(NC(=O)CSc2nc3ccccc3c(=O)n2CCNC(C)=O)cc1	-5%	.	-1%	3%	i
CCC(=O)Oc1c(C(=O)CC)cc2c(C)cc(=O)oc2c1C	0%	-65*	11%	-10%	.
COC(=O)[C@]12CCCCC=C1N(CCC1=CCCCC1)C(=O)[C@H](CC(=O)NCc1ccc(C)o1)C2	.	-14	?	.	?
CC(=O)N1CCCc2cc(S(=O)(=O)N(C)CC(=O)Nc3ccc(C)cc3C)ccc21	-3%	.	-9%	-20%	?
Cc1ccc(-c2nnc(CSc3nnc(COc4cccc5ccccc45)n3-c3ccccc3)o2)cc1	27%	0	?	13µM*	?
Clc1nc(CN2CCOCC2)nc2sc3c(c12)CCC3	0%	-30	-9%	15%	i
